Data published in ChEMBL document CHEMBL3988442, “University of Dundee, Small-Polar-MMV Screening Library” (2021).
Hit rate of the full screen: of about 48,000 compounds, about 13,000 (27%) showed an effect of 50% or more. This is one part of the list.

These molecules were tested on Wolbachia pipientis (assay: Anti-Wolbachia Cell-Based Screen). Conditions: 5 µM.
Type: functional
Set-up: scale not given: in the data most compounds retested in dose-response had high values

| Compound | Percent Effect |
| --- | --- |
| O=C(O)C(F)(F)F.O=C(O)C(F)(F)F.O=C(O)C(F)(F)F.c1cncc(CN2CCO[C@@H]3CN(Cc4ccoc4)CC[C@@H]3C2)c1 | -22.75% |
| CC(=O)c1cn(CC(=O)N2CCC3(CC2)OCCO3)c2ccccc12 | -19.35% |
| COCCN1CCN(S(C)(=O)=O)Cc2ccc(C)nc21.O=C(O)C(F)(F)F | 1.772% |
| Cn1cc(CN2C[C@H]3CCC[C@@H](CNc4ncccn4)[C@H]3C2)cn1.O=C(O)C(F)(F)F | 111.9% |
| O=C(c1cccc(-n2cnnn2)c1)N1CCC2(CC1)OCCO2 | 106.4% |
| COc1cc(CNCC(O)c2ccc(C)cc2)cc2c1OCCO2.Cl (stereo unspecified) | 4.109% |
| c1cnc(N2CCCC3(CCN(Cc4cccs4)C3)C2)nc1 (stereo unspecified) | 109.3% |
| O=C(O)C(F)(F)F.O=C(O)C(F)(F)F.c1ccc(CO[C@@H]2C[C@H]3CN(c4ncccn4)CCN3C2)cc1 | 2.223% |
| Cc1oc(-c2ccco2)nc1CC(=O)N1CCN(CC(C)O)CC1 (stereo unspecified) | 16.55% |
| Cc1noc(C)c1CN1C[C@@H]2OCCN(Cc3cnn(C)c3)[C@@H]2C1 | -6.904% |
| NCC1(c2cccc(C(F)(F)F)c2)CCC1 | 15.34% |
| O=C(Nc1cccnc1)[C@@H]1C[C@H]2OCC[C@H]2N(Cc2ccsc2)C1.O=C(O)C(F)(F)F.O=C(O)C(F)(F)F | -12.16% |
| CC(Cn1cccn1)NCc1csc(-c2cccs2)n1 (stereo unspecified) | 1.256% |
| O=C(O)C(F)(F)F.O=C(O)C(F)(F)F.c1cncc(CO[C@H]2CC[C@H]3[C@@H]2OCCN3C2CCOCC2)c1 | -9.441% |
| c1ccc(COC[C@H]2CC[C@H]3[C@H](CCN3Cc3ccco3)O2)nc1 | 102.6% |
| Cc1ccc2c(n1)N(C)CCN(Cc1ccco1)C2.O=C(O)C(F)(F)F.O=C(O)C(F)(F)F | -3.328% |
| O=C(O)C(F)(F)F.c1cnc(N2CCOCC3(CN(Cc4nccs4)CCO3)C2)nc1 (stereo unspecified) | 8.217% |
| CC(Cn1cncn1)NCc1n[nH]c2c1CCCCC2 (stereo unspecified) | -17.11% |
| Cc1nc(O)cc(CN2CC=C(c3cnn(-c4ccccc4)c3)CC2)n1 | 3.563% |
| CSc1nccc(N2CCN(C)C3(CCNC(=O)CC3)C2)n1 (stereo unspecified) | -8.805% |
| CC(C)N1CCC2(CC1)C(=O)N(CCN(C)C)c1ccccc12.O=C(O)C(F)(F)F.O=C(O)C(F)(F)F | 103.6% |
| Cc1cccc(CN2C[C@@H](NC(=O)C3CC3)[C@H]3OCCC[C@H]32)n1.O=C(O)C(F)(F)F.O=C(O)C(F)(F)F | -26.04% |
| O=C(c1ccc(F)c(F)c1)N1C[C@H]2CNC[C@H]2C1 | -36.88% |
| CCOCC(O)CN1CCN(C(=O)Cc2ccc3c(c2)CCO3)CC1 (stereo unspecified) | -9.69% |
| CCCOc1ccc(C2SCC(=O)Nc3c2c(=O)[nH]n3C(C)C)cc1 (stereo unspecified) | 107.1% |
| Cc1nc(N(C)C)nc2c1COCC21CCN(CC2CC2)C1.O=C(O)C(F)(F)F (stereo unspecified) | 103% |
